Laboratory results from PubChem BioAssay AID652015 (National Center for Advancing Translational Sciences (NCATS), 2013).
Results filed as inconclusive are left out. The source made the active and inactive calls. The call rests on the fitted dose curve; in most records, active means well fitted inhibition curve with a large enough effect; inconclusive means small, poorly fitted or top-dose-only effect; inactive means no such curve, though single readings can be large or run the other way.

What follows are compounds tested against Coelenterazine h 2-monooxygenase (Renilla reniformis) (UniProt P27652) (assay: qHTS Assay for Inhibitors of Sea Pansy Luciferase from the GSK Published Protein Kinase Inhibitor Set). Details: purified Renilla luciferase, luminescence; series mostly up to 57.5 µM.
Chain of Coelenterazine h 2-monooxygenase (Renilla reniformis) (P27652 whole entry, looked up): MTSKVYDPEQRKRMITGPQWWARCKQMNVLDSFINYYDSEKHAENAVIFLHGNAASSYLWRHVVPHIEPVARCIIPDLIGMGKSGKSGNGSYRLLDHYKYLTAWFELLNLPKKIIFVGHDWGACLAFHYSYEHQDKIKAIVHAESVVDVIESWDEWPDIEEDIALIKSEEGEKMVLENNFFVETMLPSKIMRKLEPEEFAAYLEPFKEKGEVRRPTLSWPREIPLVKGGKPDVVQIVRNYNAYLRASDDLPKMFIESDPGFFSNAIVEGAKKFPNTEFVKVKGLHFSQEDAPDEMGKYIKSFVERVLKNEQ
In short: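 qHTS (roughly 60 uM down to 300 pM) against 1 nM Renilla luciferase, substrate coelenterazine h 5 uM, Tris acetate pH 7.5 buffer with NaCl, Tween-20 and BSA. Luminescence measured after an average 2 min incubation.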

Potency, inactive:
Cc1ccc(NC(=O)CC2CC2)cc1-c1ccc(C(=O)NCC2CC2)cc1
CC(C)(CO)CNC(=O)c1ccc2[nH]c(O)c(N=Nc3ccc(S(N)(=O)=O)cc3)c2c1
FC(F)(F)c1ccc(-c2nn3ncccc3c2-c2ccnc(Nc3ccc4c(c3)OCCO4)n2)cc1
COc1cccc(Nc2nccc(-c3cnn4ncccc34)n2)c1
CN(C)CCNC(=O)Nc1ccc(N(C)c2ccnc(Nc3ccc(CS(C)(=O)=O)cc3)n2)cc1
CCS(=O)(=O)c1ccc(OC)c(Nc2ncc(-c3cccc(F)c3)o2)c1
O=S(=O)(CCNCc1ccc(-c2ccc3ncnc(Nc4ccc(OCc5cccc(F)c5)c(Cl)c4)c3c2)o1)c1ccccc1
Nc1ncnc2occ(-c3ccc(NC(=O)Nc4cc(C(F)(F)F)ccc4F)cc3)c12
Nc1nc(-c2ccccn2)c(-c2ccc3ncccc3n2)s1
COc1ccc(COc2ccc(Cc3cnc(N)nc3N)cc2OC)cc1
O=C(Nc1ccc(Oc2ccc3nc(NC(=O)c4ccco4)[nH]c3c2)cc1)Nc1cc(C(F)(F)F)ccc1F
c1ccc(COc2ccc(Nc3ncnc4ccc(-c5ccco5)cc34)cc2)cc1
COc1ccc2c(-c3ccnc(Nc4cccc(OC(F)(F)F)c4)n3)cnn2n1
Fc1ccc(Nc2nccc(-c3c(-c4ccc(C(F)(F)F)cc4)nn4ncccc34)n2)cc1F
Cc1nc(-c2ccccc2)n2nc(NCCCN3CCOCC3)ncc12
N#Cc1c(NC(=O)c2cccc3ccccc23)sc2c1CCCC2
COc1c(C(N)=O)cc(-c2ccc(Cl)cc2)cc1-c1ccc(S(N)(=O)=O)cc1
CS(=O)(=O)CCN(CC#N)Cc1ccc(-c2ccc3ncnc(Nc4ccc(OCc5cccc(F)c5)c(Cl)c4)c3c2)o1
CS(=O)(=O)CCNCc1coc(-c2ccc3ncnc(Nc4ccc(OCc5ccccc5)cc4)c3c2)c1
Fc1ccc(-c2nn3ncccc3c2-c2ccnc(Nc3ccc4c(c3)OCCO4)n2)cc1
COc1cc(C=NNc2ncnc3c2cnn3Cc2ccccc2)ccc1O
COc1ccc2ncn(-c3cc(OC(C)c4ccccc4Cl)c(C(N)=O)s3)c2c1 (stereo not drawn)
O=C1NC(=O)C(c2cccc(Cl)c2)=C1Nc1ccc(Cl)c(C(=O)O)c1
